Out of some 69,000 compounds screened, about 8,600 (12%) showed an effect of 50% or more. Only a selection was taken, and strong results are over-represented in it overall.

The assay relates to Plasmodium berghei. Description: Screen against P. berghei liver stage (PbLuc), transformed with Luciferase, at 10uM. The format is functional, HepG2. The following applies: tested at 10 uM.
`CCCc1nc(C(=O)NCc2cccnc2-n2cncn2)cs1`: the INHIBITION is listed as -22.1%.

Turning to `CCCn1ncc(-c2ccnc(NC3CCCc4ccccc43)n2)c1C` (centres undefined), the INHIBITION was determined as 77.2%. Then `CN(C(=O)c1ccc[nH]1)C1CC(=O)N(Cc2ccccc2)C1=O` (centres undefined), with 15.2%; and `Cc1cnn(CC2CN(CC(=O)NCc3ccco3)CCO2)c1` (centres undefined), with 11.2%. The same measure for `Cc1cc(C)c2ncc(C#N)c(NC3CCN(CC(N)=O)CC3)c2c1`: -5.705%; for `COC(=O)CC1CCCCN1CC(=O)NCCc1ccc(F)cc1` (centres undefined): 38.5%.

With `CCn1nc(C)c(CNC(=O)c2nnc3ccc(OC)cc3n2)c1C`, the INHIBITION was 41.6%. The same measure for `c1ccc(N2CCC(OCC3CCCCO3)CC2)nc1` (centres undefined): 62.9%; for `CCc1nccn1C1CCCN(C(=O)c2ccc3c(c2)nnn3C)C1` (centres undefined): 12.7%; for `O=S(=O)(Cc1ccccc1F)N1CCCC1c1nnc2n1CCCCC2` (centres undefined): 20.1%.

Take `Cc1nc2c(c(=O)[nH]1)CN(Cc1ccc3c(c1)CCCN3C)CC2`: the INHIBITION was 30.5%.

`CC(C)c1ncncc1C(=O)NCCN1CCCCCC1`: the INHIBITION was found to be 35.4%. Then `Cc1cccnc1CC(C)Nc1ncc(C)c(N(C)C)n1` (centres undefined), with 27.9%. Take `CCc1noc(CN(CC(=O)N2CCCCC2)c2ccc(C)cc2)n1`: the INHIBITION is on record as 50.1%. The same measure for `CN1C(=O)CC(C(=O)O)C12CCN(c1ccc3c(n1)CCCC3)CC2` (centres undefined): -11.7%; for `CC(C)=CCN1C[C@@H]2CC[C@H]1CN(C(=O)c1ccc3nc[nH]c3c1)C2`: 10.3%; for `CC(C)c1nn(C)c(Cl)c1CNCc1cccnc1N(C)C`: 57.5%. The same measure for `O=C1CNc2ncnc(Nc3cnn(Cc4cccc(F)c4)c3)c2N1`: -6.47%; for `CC(C)c1nc2c(n1C)CCN(Cc1nc(-c3ccco3)no1)C2`: 7.08%; for `Cc1cnn(CC2CCCN2Cc2cc(=O)n3ccccc3n2)c1` (centres undefined): 28.3%. Then `CC(C)c1cc(C(=O)N2CCCC3(CCNC3)C2)no1` (centres undefined), with 40.2%; and `c1cncc(COCC2C[C@@H]3OCCN(Cc4cccnc4)[C@H]3C2)c1` (some centres undefined), with 23.6%. Turning to `Cn1ccnc1C(=O)N[C@@H]1CN(Cc2ccoc2)[C@@H]2CCCO[C@@H]21`, the INHIBITION stood at 29.4%. The same measure for `CCN1CCC(N2CCC(C(=O)N(C)C)CC2)CC1`: 15.6%; for `O=C(c1ccncn1)N1CCC[C@]2(C[C@H](OCC3CC3)CO2)C1`: 50.9%.

For `CSCCCN1CCC(c2nnc(Cn3ccnc3)n2C2CC2)CC1`, the INHIBITION is -79.3%. Then `Cc1cnc(N2CCO[C@@H]3CC(COCc4cccnc4)C[C@H]32)nc1` (some centres undefined), with 45.4%; and `COc1ccc(OCC2CCCN(c3nc(CO)cs3)C2)cc1` (centres undefined), with -3.43%; and `Cn1cc(CNC2CCS(=O)(=O)C2)c(-c2cc3ccccc3o2)n1` (centres undefined), with 35%.

As to `CN(C)C(=O)CN1CCCC(c2cncc(-c3cccc(Cl)c3)n2)C1` (centres undefined), the INHIBITION came out at 35.2%. Then `CCN1CC(C(=O)N2CCc3cc(C(=O)N(C)C)n(C)c3C2)CCC1=O` (centres undefined), with 51.7%; and `Cc1ccc(C(=O)NS(=O)(=O)c2c(Cl)cccc2Cl)c(=O)[nH]1`, with 19.4%; and `O=C(NCc1nncn1C1CCCCC1)C1CNCCO1` (centres undefined), with 33.4%. Then `Cn1cncc1CNC1CC2(CCN(S(C)(=O)=O)CC2)c2ccccc21` (centres undefined), with 23.1%; and `O=c1c2cccc(F)c2ncn1CCN1CCNCC1`, with -74%.

For the compound `CCCN1CCC(Cc2nc(CN3CCN(C)CC3)no2)CC1`, the INHIBITION amounted to 54.4%.

As for `CC1(C)CNC(=O)CN(C(=O)COc2ccccc2)C1`, the INHIBITION was 55.5%. Then `O=C(NC1CC2(CCN(CCO)CC2)c2ccccc21)c1ccno1` (centres undefined), with 49.7%. Then `CC(=O)N1CCC(C)(c2cc(C(=O)NCC3CC3)nc(C)n2)CC1`, with 9.075%; and `O=C(CN1C(=O)c2ccccc2CS1(=O)=O)c1ccc(Cl)cc1`, with 55.4%.

Take `CCc1cnccc1C(=O)NC1CCN(C(=O)C2CCCCC2)CC1`: the INHIBITION turned out to be 38.7%. Then `CCOC(=O)C1CCN(C(=O)c2cc(OCC)c3ccoc3c2)CC1`, with -13.9%; and `Cc1ccc(OC2(C(=O)O)CCN(C(=O)CCc3ccco3)CC2)cn1`, with 34.4%. For `Cc1cccc(S(=O)(=O)NCC(C)N2CCN(C)CC2)c1Cl` (centres undefined), the INHIBITION was -38.2%.

Regarding `O=C(Nc1cccc(CNCc2cccs2)c1)C1CCCC1`, the INHIBITION was found to be 36.9%.

As for `Cc1cnc(N2CCn3cc(CNC(=O)CC4CC4)nc3C2)nc1`, the INHIBITION is given as 25.6%. With `CC1(C)CN(C(=O)CC2CCS(=O)(=O)CC2)C[C@]1(C)O`, the INHIBITION is on record as 34.4%. `Cc1cccc(C)c1OCC(C)Nc1nc(N)nc2c1CCNC2` (centres undefined): the INHIBITION was 42.6%. Consider `COCCNc1nc(N2CCOCC2)nc2nccnc12`, for which the INHIBITION turned out to be -2.93%. Then `Cc1ncsc1CN(Cc1ccccc1)Cc1ncc[nH]1`, with 46.6%. The same measure for `CC(C)NC(=O)C[C@@H]1CCNC[C@@H]1Cc1cc(-c2ccccc2)on1`: 59.8%; for `CCN1CCCN(S(=O)(=O)c2cc3ccccc3o2)CC1`: 46.6%.

As to `CN(C)C(=O)Cc1nc(CN2CCCC2Cn2cncn2)cs1` (centres undefined), the INHIBITION came to 60.8%.

For the compound `CCOCCN1CCN(C(C)c2nc(C3CC3)no2)CC1` (centres undefined), the INHIBITION is given as 0.55%. For `CC(C)c1noc(CN2CCN(C(=O)c3cc(Cl)ccc3F)CC2)n1`, the INHIBITION is recorded as -17%. Then `COc1ccc(CNCC(C)Oc2ccccn2)cc1` (centres undefined), with -30.8%; and `Cc1csc(N2CCN(CC(=O)Nc3cc(C)nn3C)CC2C)n1` (centres undefined), with 12.96%. Turning to `CN1CCN(Cc2cn3c(n2)CN(C(=O)c2ccco2)CC3)CC1`, the INHIBITION is reported as 17.4%. Regarding `Cc1ccc(Cl)cc1C(=O)N1CCC2(CC1)c1ccccc1[C@@H](N)[C@@H]2O`, the INHIBITION is 80.1%. For `COCC1CN(S(=O)(=O)C2CC2)Cc2ncn(CC3CC3)c21` (centres undefined), the INHIBITION is listed as 51%. The same measure for `COCCCN1CC2(CCCN(CCn3cc(Cl)cn3)C2)CCC1=O` (centres undefined): 17.4%; for `Cc1noc([C@]23COC[C@H]2CN(C(=O)COC2CCCC2)C3)n1`: -5.89%.

`CCOCc1cnc2n1CCN(Cc1cccs1)C2C` (centres undefined): the INHIBITION is given as -10.5%. The same measure for `CC(=O)c1cc(CC(=O)NCc2ccc(CN(C)C)cc2)cs1`: 50.1%. Take `O=C(C[C@@H]1COC[C@H]2CN(Cc3cccnc3)C[C@@H]12)N1CCOCC1`: the INHIBITION stood at 19.5%. Consider `Cc1cc(C(=O)NCCN2CCCc3ccccc32)[nH]n1`, for which the INHIBITION was 48.8%. For `O=C(c1ncccn1)N1CCC2(CC1)COC(COc1ccccn1)C2` (centres undefined), the INHIBITION stood at 12.6%. The same measure for `CC(C)c1ccccc1NC(=O)N1C[C@H]2CC[C@@H](C1)N(C)C2=O`: -14.5%; for `N#Cc1ccc(N2CCCC3(CCN(c4cncnc4)C3=O)C2)nc1` (centres undefined): 65.7%. As for `O=C(c1cccc(-n2cccn2)c1)N1CCCOC(CN2CCCC2)C1` (centres undefined), the INHIBITION is recorded as 13.7%.

As to `CN1CCCc2ccc(S(=O)(=O)NC(=O)C3CC=CC3)cc21`, the INHIBITION worked out at 75.4%. The same measure for `CC(C)COC(C)C(=O)NCc1ccc(Cn2ccnc2)cc1` (centres undefined): 58.3%.

For `Cc1nn(C)c(C)c1C1COCCN1C(=O)c1cc(F)ccc1F` (centres undefined), the INHIBITION is reported as -2.19%. With `O=C1NCC2(CCCN(C(=O)c3c[nH]nc3-c3cccs3)C2)O1` (centres undefined), the INHIBITION worked out at 6.29%. Then `Cc1ccccc1C1(CNC(=O)c2cccc(S(C)(=O)=O)c2)CC1`, with -8.22%. Then `O=C1NC(c2ccccc2)=N[C@@]12CC[C@@H]1CN(CC3CCOCC3)C[C@@H]12`, with 2.74%; and `CN(C)C(=O)CO[C@H]1CN(Cc2ccoc2)[C@@H]2COC[C@H]12`, with 39.5%. Take `CCc1ccc(NC(=O)Nc2c(O)oc3ccccc3c2=O)cc1`: the INHIBITION is given as -11.4%.

Take `Cc1cc(C2CCCN2C(=O)NCc2ccccn2)on1` (centres undefined): the INHIBITION is 48.5%. The same measure for `Cc1cccc(C)c1NC(=O)c1cccc(CN2CCCC2C)c1` (centres undefined): 41.5%; for `C=c1ccoc1=C1NN=C(CNCCn2cccn2)O1`: 34.1%; for `O=C(Cn1nc(-c2ccc(F)cc2)oc1=O)NCc1ccncc1`: -6.79%.

Regarding `CCc1c(C)sc2c1c(N)nc(=O)n2CCN1CCOCC1`, the INHIBITION is reported as -39.7%. The same measure for `CN(C)c1ncccc1CNS(=O)(=O)c1ccc(C(N)=O)cc1`: -3.2%; for `Cc1ccc2c(c1)CCC2NCc1c(C)nn(C)c1N1CCOCC1` (centres undefined): 33.8%. Consider `CN(C)C(=O)c1cc2ncc(C(=O)NC3CCCC3)cc2n1C`, for which the INHIBITION is -71.5%. Then `O=C(CSc1ccccn1)NCc1ccc2c(c1)CCC(=O)N2`, with 35%; and `COCC(=O)N1CCC([C@@H]2C[C@H](C(F)(F)F)n3nc(C)cc3N2)CC1`, with -6.92%. On to `COc1ccc2cc(CN(C)CCN3CCCCC3=O)c(=O)[nH]c2c1`, for which the INHIBITION came to -15.1%. Then `Cc1c[nH]c(CN2CCCCC2CCc2cccc(O)c2)c(C)c1=O` (centres undefined), with 39.9%; and `O=C(NC1CCCC1)N1CCCCC1c1nc(C2CC2)no1` (centres undefined), with 38.6%. Then `O=C(NCCN1CCCCCC1)c1coc(COc2ccc(F)cc2)n1`, with 7.15%; and `COc1c(C)cnc(CSc2nnc(N)s2)c1C`, with 28.6%. The same measure for `COCCNC(=O)c1cc(C2CC2)nc2onc(C3CCNC3)c12` (centres undefined): 25.1%; for `CCn1nc(C)c(-c2cncn2CCN(C)C2CCCC2)c1C`: 27.6%; for `CNC(=O)[C@H]1CC[C@@H]2[C@@H](CCN2C(=O)N(C)C)O1`: 15.7%.

On to `Cn1cnc2c1CCN(CC(O)c1ccc3c(c1)OCCO3)C2` (centres undefined), for which the INHIBITION is 42.6%.

For the compound `O=C(Cc1ccsc1)N1CCc2ncc(Cn3cccn3)n2CC1`, the INHIBITION is on record as 42.7%. Then `CC(=O)N1CCc2ccc(S(=O)(=O)N3CCCCC3C)cc21` (centres undefined), with -0.178%. In the case of `CC(C)CN1CCc2[nH]nc(C(=O)N3CCCC3)c2C1`, the INHIBITION stood at 45.7%.

For `COCCOc1ccc(CNc2nc3ccccc3nc2N)cn1`, the INHIBITION turned out to be 80.9%. Then `CN1CCC2(CCN(CC3CCOCC3)CC2)C1=O`, with 26.5%; and `CCCn1nnc(NCc2cc(Br)cc(Br)c2OC)n1`, with -24%; and `Cc1cc(C(=O)NCCC2CN(C)CCO2)c2cccc(C)c2n1` (centres undefined), with 45.9%.

(Values after ChEMBL document CHEMBL4513216, “Probing the Open Global Health Chemical Diversity Library for Multistage-Active Starting Points for Next-Generation Antimalarials” (ACS Infect Dis, 2020).)
